Results filed as inconclusive are left out. Calls of active or inactive are those of the source. Calls come from the whole dose curve; as a rule, active = well fitted inhibition curve with a large enough effect in the repeat runs; inconclusive = weak or mixed curves; inactive = no such curve, though single readings can be large or run the other way.
% is set by controls: 0 for no effect and ±100 for the full control effect; potency is the fitted concentration of half-maximal effect.

Sequence of Cytochrome P450 2D6 (Homo sapiens) (P10635 whole entry, looked up): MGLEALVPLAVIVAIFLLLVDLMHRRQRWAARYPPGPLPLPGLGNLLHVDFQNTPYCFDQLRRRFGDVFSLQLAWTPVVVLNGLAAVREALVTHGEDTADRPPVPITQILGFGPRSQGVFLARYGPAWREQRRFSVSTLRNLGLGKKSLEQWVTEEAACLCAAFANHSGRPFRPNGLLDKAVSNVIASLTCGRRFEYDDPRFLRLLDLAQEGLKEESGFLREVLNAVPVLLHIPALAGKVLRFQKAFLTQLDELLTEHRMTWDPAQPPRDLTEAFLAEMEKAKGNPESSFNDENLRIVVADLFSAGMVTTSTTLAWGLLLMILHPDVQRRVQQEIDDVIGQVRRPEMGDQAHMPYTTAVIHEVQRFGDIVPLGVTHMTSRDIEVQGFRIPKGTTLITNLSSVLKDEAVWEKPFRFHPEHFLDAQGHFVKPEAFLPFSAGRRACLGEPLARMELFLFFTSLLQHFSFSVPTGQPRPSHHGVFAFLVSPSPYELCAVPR

This assay concerns the target Cytochrome P450 2D6 (Homo sapiens) (UniProt P10635). The assay can be described thus: Cytochrome P450 Family 2 Subfamily D Member 6 (CYP2D6) small molecule antagonists: luciferase reporter qHTS assay (AID 1671196). Note: nearly all actives have a fitted effect of over 50% in size. The note with it: P450-Glo CYP2D6 enzyme assay, luciferin luminescence, 1 h; series mostly up to 115 µM; activity change, negative = inhibition: at the top concentration. In outline:
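Inhibition of CYP2D6 was gauged by loss of luminescence, since light produced tracks the luciferin generated from a proluciferin substrate. A 10 min room-temperature preincubation preceded 1 h NADPH-supported turnover.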
(In a reporter assay the amount or activity of a reporter protein is the signal.)
As to `C=CC(=O)OCC(Br)CBr` (stereo not given), the “activity change, negative = inhibition” value was -8.38% (inactive).

Consider `O=C1C=CC(=O)N1c1cccc(N2C(=O)C=CC2=O)c1`, for which the Potency was 71 µM (active).

In the case of `Clc1cccc(Cl)n1`, the “activity change, negative = inhibition” value is 1.99% (inactive).

For the compound `O=C(Nc1ccc([N+](=O)[O-])cc1)Nc1ccc([N+](=O)[O-])cc1` (tested in a mixture with another compound), the “activity change, negative = inhibition” value was 1.48% [at 53 µM] (inactive).

Take `C/C=C/C(=O)C1=C(C)C=CCC1(C)C`: the “activity change, negative = inhibition” value is -3.4% (inactive).

Take `CCOc1ccc([N+](=O)[O-])cc1`: the Potency is 80.9 µM (active).

Regarding `CC(C)(c1ccc(Oc2ccc(N)cc2)cc1)c1ccc(Oc2ccc(N)cc2)cc1`, the “activity change, negative = inhibition” value was -13.2% (inactive).

Regarding `CCCCCCCCSCc1cc(C)c(O)c(CSCCCCCCCC)c1`, the Potency is 5.03 µM (active).

`CCNc1nc(NC(C)(C)C)nc(OC)n1`: the “activity change, negative = inhibition” value was -14.9% (inactive).

Take `CC(Cc1ccc(O)c(O)c1)C(C)Cc1ccc(O)c(O)c1` (stereo not given): the “activity change, negative = inhibition” value was -17% (inactive).

For `CC/C=C(\C)C=O`, the “activity change, negative = inhibition” value is 0.5% (inactive).

Consider `Cn1c(=O)[nH]c2ncn(C)c2c1=O`, for which the “activity change, negative = inhibition” value is -3.16% (inactive).

Take `CCC(O)CO` (stereo not given): the “activity change, negative = inhibition” value is -0.844% (inactive).

In the case of `COc1c(Br)cc(Br)c(C)c1Br`, the “activity change, negative = inhibition” value is -3.09% (inactive).

Regarding `NC(=O)C1CO1` (stereo not given), the “activity change, negative = inhibition” value is -0.087% (inactive).

On to `c1ccc(-c2ccccc2-c2ccccc2)cc1`, for which the “activity change, negative = inhibition” value was -10.2% (inactive).

Consider `[Cl][Sc]([Cl])[Cl]`, for which the “activity change, negative = inhibition” value is -10.7% (inactive).

With `C=CC(=O)O[C@H]1C[C@@H]2CC[C@@]1(C)C2(C)C`, the “activity change, negative = inhibition” value was 3.1% (inactive).

With `C1CCSC1`, the “activity change, negative = inhibition” value is -14% (inactive).

Turning to `COc1cc(C(C)C)ccc1C`, the activity change, negative = inhibition is -6.69% [at 23.6 µM] (inactive).

In the case of `CCCCCCCCCCCCS(=O)(=O)Cl`, the activity change, negative = inhibition is -14.2% [at 23.6 µM] (inactive).

As for `CCCCCCCCCC[N+](C)(CCCCCCCCCC)CCC[Si](OC)(OC)OC`, the Potency was 3.17 µM (active).

As to `O=C1CCCCCCCCCCCCCC1`, the “activity change, negative = inhibition” value was -3.14% (inactive).

For `CC(=O)CC(N)=O`, the “activity change, negative = inhibition” value was -2.62% (inactive).

Regarding `N#CCCOCCC#N`, the “activity change, negative = inhibition” value was 0.666% (inactive).

In the case of `O=C(O)CN(CCCN(CC(=O)O)CC(=O)O)CC(=O)O`, the activity change, negative = inhibition is 2.09% [at 23.6 µM] (inactive).

Regarding `CN(C[C@@H](CC[N+]12CCC(C3CCCCC3)(CC1)CC2)c1ccc(Cl)c(Cl)c1)C(=O)c1cc(C(F)(F)F)cc(C(F)(F)F)c1`, the Potency was 15.9 µM (active).

Turning to `CCCC(C)C=O` (stereo not given), the “activity change, negative = inhibition” value was -0.13% (inactive).

In the case of `C/C=C/C(=O)OCC(C)C`, the “activity change, negative = inhibition” value is 4.32% (inactive).

`[Cl][Eu]([Cl])[Cl]`: the “activity change, negative = inhibition” value is -8.21% (inactive).

On to `C=C[Si](C)(C)Cl`, for which the activity change, negative = inhibition was 0.847% [at 10.5 µM] (inactive).

Turning to `C=C(C)C1CCC(C)CC1O` (stereo not given), the “activity change, negative = inhibition” value is -3.67% (inactive).

In the case of `Clc1ccc2c(Cl)ccnc2c1`, the “activity change, negative = inhibition” value was -12.8% (inactive).

`SC1CCCCC1`: the “activity change, negative = inhibition” value was -1.48% (inactive).

Take `CC(C)c1ccc2sc3ccccc3c(=O)c2c1`: the Potency is 28.3 µM (active).

As to `COc1cccc(-c2ccc(/C=C\CN3CCCCCC3)cc2Cl)c1`, the Potency was 2.51 µM (active).

For `CCc1c(C)cc(N)c(CC)c1N`, the Potency is 4.48 µM (active).

Turning to `CC1=CC[C@@H](C(C)(C)O)CC1`, the “activity change, negative = inhibition” value is -0.198% (inactive).

Turning to `CCOC(=O)[C@H](C)O`, the “activity change, negative = inhibition” value is -62.4% (inactive).

For the compound `O=C1OC(=O)c2cc(-c3ccc4c(c3)C(=O)OC4=O)ccc21`, the “activity change, negative = inhibition” value was -19.8% (inactive).

These data come from PubChem BioAssay (Tox21).
